test system: XIP peptide (Xip251-270) binding; experiment: XIP fragment 251-270 binding compounds – biochemical, small-molecule microarray, fluorescence 635/667 nm, 0.1 µg/mL protein, primary screen (AID 1182); details: fluorescent protein binding, 635 nm, higher = more signal, called active from +8 up or from −8 down

Composite z-score, inactive:
Cc1cc2c(c(=O)o1)[C@@H](O)[C@H]1O[C@H]1C2=O -0.483, CC(C)CON=C1[C@H]2CCn3c(=O)n(Cc4cc5c(cc4Cl)OCO5)c(=O)n3[C@H]2[C@H](O)[C@@H]2O[C@H]12 0.26, CC(C)=NO[C@H](C)c1cn([C@H](CO)Cc2ccccc2)nn1 -0.662, Cc1ccc(S(=O)(=O)n2c3ccccc3c3nnc(C(=O)c4ccccc4)nc32)cc1 0.912, Cc1ccc(S(=O)(=O)NC(CCc2ccccc2)CC(=O)C(C)(C)C)cc1 (configuration not stated) 0.275, COC(=O)CC=C[C@@H](C)[C@@H](C=NO[C@@H](C)c1cc(-c2c(C)cc(C)cc2C)no1)NS(=O)(=O)c1ccc(C)cc1 -0.105, CON=C1[C@H]2CCn3c(=O)n(-c4ccccc4)c(=O)n3[C@H]2[C@H](O)[C@@H]2O[C@H]12 -0.0682, O=C1C=C[C@@H](O)[C@@H]2[C@@H]3C(=O)N(C[C@@H]4CCCO4)C(=O)[C@@H]3CC[C@@H]12 0.179, CCOC(=O)CCN1C(=O)[C@H]2[C@H]3[C@H](O)[C@H](O)CC(=NOCC(C)C)[C@H]3CC[C@H]2C1=O 0.289, CC(=O)OC[C@H]1O[C@H](CCON=C2[C@H]3CCn4c(=O)n(-c5ccccc5)c(=O)n4[C@H]3[C@H](O)[C@@H]3O[C@H]23)C=C[C@@H]1OC(C)=O 0.149, COc1cc(O)c(C(=O)C=Cc2ccc3c(c2)OCO3)c(OC)c1 -0.156, CCOC(=O)CCN1C(=O)[C@H]2[C@H]3[C@H](O)[C@H](O)CC(=NNC(=O)OCc4ccccc4)[C@@H]3CC[C@H]2C1=O 0.0651, CC(=O)O[C@H]1C2=CO[C@H](C)[C@H]3[C@H]4C5=C([C@H](O)[C@H]6O[C@H]6C5=O)[C@H](OC4C)[C@@]23C(=O)[C@@H]2O[C@@H]21 (some centres not stated) 0.533, C#CCCCON=C1C[C@@H](O)[C@@H](O)[C@@H]2[C@@H]3C(=O)N(C(C)(C)C)C(=O)[C@@H]3CC[C@H]12 -0.217, COc1cccc([C@H]2Oc3ccc(OC)cc3C(=NO[C@@H]3O[C@H](COC(C)=O)[C@@H](OC(C)=O)[C@H](OC(C)=O)[C@H]3OC(C)=O)[C@@H]2O)c1 -0.481, CC(C)CON=C1C[C@@H](O)[C@@H](O)[C@@H]2[C@@H]3C(=O)N(C4CCCCC4)C(=O)[C@@H]3CC[C@@H]12 0.376, C=C(C)C(=O)OCC1CN2[C@@H](CC[C@@H](C)[C@@H]2c2ccc(Br)cc2)C(=O)O1 (some centres not stated) -0.0135, CCOC(=O)[C@H](Cc1ccccc1)NC(=O)CCC1CC(OC(=O)NCc2cccc3ccccc23)CC2(CCCC(COC(=O)NCc3cccc(C(F)(F)F)c3)O2)O1 (some centres not stated) 0.418, COc1cccc([C@H]2Oc3ccc(OC)cc3C(=NO[C@H](C)c3cn([C@H](CO)Cc4ccccc4)nn3)[C@@H]2O)c1 -0.0592, C[C@@H](c1ccccc1)N1C(=O)[C@H]2[C@H]3[C@H](O)[C@H](O)CC(=NOCc4ccccc4)[C@H]3CC[C@H]2C1=O -0.0218, C=CC[C@@H]1C=C[C@H](ON=C[C@@H](C)[C@H](OCc2ccccc2)C(C)C)[C@@H](CO)O1 0.142, COc1ccc(O[C@H]2C=C[C@@H](c3ccccc3)O[C@@H]2CON=C(C)C)cc1 0.862, C=Cc1ccc([C@H]2N[C@H](C(=O)O)CC[C@@H]2C)cc1 -0.132, CC(C)CON=C1C[C@@H](O)[C@@H](O)[C@@H]2[C@@H]3C(=O)N(c4ccc(F)cc4F)C(=O)[C@@H]3CC[C@H]12 0.0163, CO[C@@H]1COC(=O)[C@@H](C)NC(=O)CC=C[C@@H](C)[C@H](NS(=O)(=O)c2ccc(C)cc2)COC(=O)[C@H](C)NC(=O)CC=C[C@H]1C 0.199, CSCC[C@@H]1NC(=O)CC=C[C@@H](C)COC(=O)[C@@H](C)COC1=O -0.082, CON=C[C@@H](C)[C@H](OCc1ccccc1)C(C)C -0.372, CCOC(=O)[C@H](Cc1ccccc1)NC(=O)CCC1CC(OC(=O)NCCc2ccc(F)cc2)CC2(CCCC(COC(=O)NCC3CCCCC3)O2)O1 (some centres not stated) 0.233, O=C1C=C[C@@H](O)[C@@H]2[C@@H]3C(=O)N(c4ccc(F)cc4F)C(=O)[C@@H]3CC[C@@H]12 0.25, CCN1C(=O)[C@H]2[C@H]3[C@H](O)[C@H](O)CC(=NOCC(C)C)[C@@H]3CC[C@H]2C1=O 0.821, CCOC(=O)[C@H](CC(C)C)NC(=O)CCC1CC(OC(=O)NCc2ccc3c(c2)OCO3)CC2(CCCC(COC(=O)NCC3CCCCC3)O2)O1 (some centres not stated) 0.269, CCCCc1nc2c(c3c1C[C@H](C)OC3)CN(CCOc1ccccc1)CC2 1.4, COC(=O)C=CCCc1coc(C=CCNC(=O)OC)n1 0.56, CCOC(=O)[C@H](Cc1ccccc1)NC(=O)CCC1CC(OC(=O)NCc2cccc3ccccc23)CC2(CCCC(COC(=O)NCC(c3ccccc3)c3ccccc3)O2)O1 (some centres not stated) 0.2, O=C1[C@H]2[C@H]3[C@H](O)[C@H](O)CC(=NOCc4ccccc4)[C@H]3CC[C@H]2C(=O)N1Cc1ccc2c(c1)OCO2 -0.4, CCCCC#C[C@@H]1C=C[C@H](Oc2ccc(C(=O)OC)cc2)[C@@H](COC(=O)OCC)O1 -0.464, CON=CC[C@@H]1C=C[C@H](OC(C)=O)[C@@H](COC(C)=O)O1 0.726
